Whole data set: some 81,000 sequences, median “one-hybrid fitness for binding NBS DNA” near -0.1, cut for the highest 2% near 0.36. For the sample, the highest values were picked, then their nearest neighbours and some sequences at random.
B1: Caulobacter ParB omega fusion; a variant is named by its letters at X, in order, B8GW30 (parent)
chain: MESVVVGEPGMSEGRRGLGRGLSALLGEVDAAPAQAPGEQLGGSREAPIEILQRNPDQPRRTFREEDLEDLSNSIREKGVLQPILVRPSPDTAGEYQIVAGERAWRAAQRAGLKTVPIMVRELDDLAVLEIGIIENVQRADLNVLEEALSYKVLMEKFERTQENIAQTIGKSXSHVANXMRLLXLPDEVQSYLVSGELTAXHARAIAAAADPVALAKQIIEGGLSVRETEALARKAPNLSAGKSKGGRPPRVKDTDTQALESDLSSVLGLDVSIDHRGSTGTLTITYATLEQLDDLCNRLTRGI

Variants of: B1
Assay: one-hybrid fitness for binding NBS DNA (the Noc-binding site; scaled: cognate 1, non-cognate 0); higher = stronger binding
Settings: with NBS DNA site
Summary of the method: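 Pre- and post-selection plasmids were Illumina-sequenced, three replicate libraries were pooled, and any variant with under 10 reads was removed. The libraries were Caulobacter ParB with four specificity codons randomised, selected in E. coli USO through a HIS3 reporter whose site is 19 bp from the promoter. Cells grew 48 hours at 37°C on M9 without histidine, with 0.1 mM IPTG and 5 mM 3-AT. Fitness is the log change in variant-to-wild-type read ratio, rescaled against cognate and non-cognate.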

Variant | one-hybrid fitness for binding NBS DNA
IVMP | ≤ 0.2
STQT | ≤ 0.2
NHEL | ≤ 0.2
TDNM | ≤ 0.2
IHYS | ≤ 0.2
RIDA | ≤ 0.2
LSVV | ≤ 0.2
TPRN | ≤ 0.2
NHPC | ≤ 0.2
LYSC | ≤ 0.2
GAPG | ≤ 0.2
PSHR | ≤ 0.2
RVAG | ≤ 0.2
YGRN | ≤ 0.2
AHAS | ≤ 0.2
QSYM | ≤ 0.2
QSDM | ≤ 0.2
QMRM | 0.45
QRYM | 0.353
QRWM | 0.254
QMDM | ≤ 0.2
QRRM | 0.589
QMYM | ≤ 0.2
QSRM | 0.402

Variant | one-hybrid fitness for binding NBS DNA
PHEA | ≤ 0.2
DNPI | ≤ 0.2
QRGT | 0.822
DRGT | ≤ 0.2
QRHT | 0.789
NRGT | ≤ 0.2
NRHT | ≤ 0.2
QTET | 0.439
QPET | ≤ 0.2
QRDT | 0.671
QTEH | ≤ 0.2
DRHT | ≤ 0.2
LHGL | ≤ 0.2
SEHS | ≤ 0.2
AWHA | ≤ 0.2
AGPD | ≤ 0.2
CCAY | ≤ 0.2
GPLH | ≤ 0.2
DGTS | ≤ 0.2
QRNT | 0.822
QWNT | ≤ 0.2
QRYT | 0.744
QRWT | 0.707
QCET | 0.352

Variant | one-hybrid fitness for binding NBS DNA
QSET | 0.253
DRNT | ≤ 0.2
QRET | 0.603
QRWF | ≤ 0.2
QRWG | ≤ 0.2
DPRH | ≤ 0.2
TCSP | ≤ 0.2
EGGL | ≤ 0.2
QSFQ | ≤ 0.2
PGPS | ≤ 0.2
LKHN | ≤ 0.2
PPQT | ≤ 0.2
VKFG | ≤ 0.2
DVTN | ≤ 0.2
TRRA | 0.25
LSWG | ≤ 0.2
KASG | ≤ 0.2
PNWS | ≤ 0.2
ISHA | ≤ 0.2
TEKA | ≤ 0.2
QKET | 0.391
QKES | 0.275
QRLT | 0.731
QRRT | 0.863

Variant | one-hybrid fitness for binding NBS DNA
QKEH | ≤ 0.2
QFRT | 0.309
QRLM | 0.322
QRRE | 0.346
QILT | 0.236
QACT | 0.363
QRCT | 0.806
DRCT | ≤ 0.2
TPVD | ≤ 0.2
FWLS | ≤ 0.2
STAF | ≤ 0.2
DGKR | ≤ 0.2
RSDQ | ≤ 0.2
NRPR | ≤ 0.2
VFEC | ≤ 0.2
SCLN | ≤ 0.2
QRST | 0.772
QIQT | 0.283
DRQT | ≤ 0.2
QRQT | 0.755
QFST | ≤ 0.2
NRST | ≤ 0.2
TYAY | ≤ 0.2
MPCT | ≤ 0.2

Variant | one-hybrid fitness for binding NBS DNA
SIMW | ≤ 0.2
VASM | ≤ 0.2
GSLP | ≤ 0.2
QIRP | ≤ 0.2
QIIS | ≤ 0.2
QIRD | ≤ 0.2
QIRS | 0.539
QIYS | 0.27
QIRH | 0.44
RWRF | ≤ 0.2
LTWA | ≤ 0.2
KKKG | ≤ 0.2
AEER | ≤ 0.2
QPKT | 0.201
QLKT | 0.673
QIKT | 0.574
QCKT | 0.778
QWKT | 0.25
QAVT | 0.296
QAKT | 0.692
QLVT | 0.276
QIVT | 0.236
LDLK | ≤ 0.2
AVEL | ≤ 0.2

Variant | one-hybrid fitness for binding NBS DNA
SLSN | ≤ 0.2
QHKT | 0.732
QHVT | 0.327
QFYT | ≤ 0.2
QSVT | 0.328
QHIT | 0.349
QFVT | ≤ 0.2
QEKT | ≤ 0.2
QSKT | 0.699
QFKT | 0.388
WSSW | ≤ 0.2
LFHV | ≤ 0.2
YELS | ≤ 0.2
IALF | ≤ 0.2
ESMD | ≤ 0.2
RSFQ | ≤ 0.2
RCDH | ≤ 0.2
RRNH | 0.63
RRND | ≤ 0.2
RCNN | ≤ 0.2
RRNN | 0.493
RRDH | 0.371
RRDN | ≤ 0.2
RRNP | ≤ 0.2

Variant | one-hybrid fitness for binding NBS DNA
ANST | ≤ 0.2
CRRH | ≤ 0.2
RNTT | 0.215
DAPG | ≤ 0.2
GCTC | ≤ 0.2
QTHI | 0.228
QNEM | ≤ 0.2
WTRW | ≤ 0.2
TLWY | ≤ 0.2
RRFQ | 0.267
RRAT | 0.782
RRAC | 0.328
RRFG | 0.279
RRFT | 0.777
RRAF | ≤ 0.2
SIPE | ≤ 0.2
IQKV | ≤ 0.2
PDCE | ≤ 0.2
FSMS | ≤ 0.2
QQDF | ≤ 0.2
QQNT | 0.596
KQDT | ≤ 0.2
QQDT | 0.428
QQNN | 0.231

Variant | one-hybrid fitness for binding NBS DNA
QQNP | ≤ 0.2
VNKV | ≤ 0.2
GVQT | ≤ 0.2
RNWC | ≤ 0.2
AVGK | ≤ 0.2
QPNA | ≤ 0.2
QLHA | ≤ 0.2
QWGA | ≤ 0.2
QTHA | 0.441
QSNA | 0.308
QTLA | 0.329
QMGA | 0.253
QCNA | 0.369
QTPA | ≤ 0.2
QHHA | 0.238
QTGA | 0.466
QTYA | 0.427
LHCQ | ≤ 0.2
VMLE | ≤ 0.2
LRND | ≤ 0.2
AEHT | ≤ 0.2
QKAA | 0.319
QTQA | 0.432
QTFA | 0.301

Variant | one-hybrid fitness for binding NBS DNA
QDQA | ≤ 0.2
QSCA | ≤ 0.2
QCSA | 0.302
QASA | ≤ 0.2
QCCA | 0.326
QTSA | 0.397
QLQA | 0.204
QTCA | 0.378
QTAA | 0.44
SFSC | ≤ 0.2
PSTY | ≤ 0.2
KYQS | ≤ 0.2
AEHP | ≤ 0.2
CVMI | ≤ 0.2
VVAR | ≤ 0.2
NSNP | ≤ 0.2
SNRD | ≤ 0.2
YAHR | ≤ 0.2
QCWA | 0.205
NTKA | ≤ 0.2
QTVA | 0.317
QPAA | ≤ 0.2
QSAA | 0.273
QTIA | 0.224

Variant | one-hybrid fitness for binding NBS DNA
QTWA | 0.367
QTRA | 0.712
QTMA | 0.32
QCAA | 0.393
QTKA | 0.708
QAWA | ≤ 0.2
NGIG | ≤ 0.2
PFPE | ≤ 0.2
GKAT | ≤ 0.2
ATEG | ≤ 0.2
TRRP | ≤ 0.2
HLQN | ≤ 0.2
QKNA | 0.378
QLNA | 0.219
QTTA | 0.399
QTDA | 0.255
QKDA | ≤ 0.2
QTNA | 0.505
QPTA | ≤ 0.2
QCTA | 0.326
QINA | 0.21
ISCK | ≤ 0.2
MLLV | ≤ 0.2
LQRF | ≤ 0.2

Variant | one-hybrid fitness for binding NBS DNA
HHLI | ≤ 0.2
LHQS | ≤ 0.2
RCNR | 0.586
RPNR | ≤ 0.2
RINR | 0.524
RFNR | 0.325
RWDR | ≤ 0.2
RINH | ≤ 0.2
RSNH | 0.223
RIDR | ≤ 0.2
RSNR | 0.526
RWYR | ≤ 0.2
RSDR | ≤ 0.2
RWNR | 0.436
GSSG | ≤ 0.2
PGTF | ≤ 0.2
LPSK | ≤ 0.2
PGGS | ≤ 0.2
RQIG | ≤ 0.2
MIKI | ≤ 0.2
NGIR | ≤ 0.2
FGEY | ≤ 0.2
RHNR | 0.539
RHDR | 0.216

Variant | one-hybrid fitness for binding NBS DNA
RHNN | ≤ 0.2
NDST | ≤ 0.2
SAPN | ≤ 0.2
YTYC | ≤ 0.2
DRRR | 0.215
QRSR | 0.997
DRYR | ≤ 0.2
NRQR | ≤ 0.2
QRRR | 1.1
QRQR | 0.987
QRSG | 0.339
QRQL | 0.255
NRRR | 0.251
QRYR | 0.924
NRYR | ≤ 0.2
QRSF | 0.262
RCHV | ≤ 0.2
LHEL | ≤ 0.2
TCPE | ≤ 0.2
KYMS | ≤ 0.2
QRLR | 0.945
DRGR | ≤ 0.2
QRCR | 0.981
NRGR | ≤ 0.2

Variant | one-hybrid fitness for binding NBS DNA
DRCR | ≤ 0.2
QDCR | ≤ 0.2
QRGR | 1.04
QRLQ | 0.327
QRLF | 0.238
QRDR | 0.679
DAMG | ≤ 0.2
RDCF | ≤ 0.2
SWLF | ≤ 0.2
THYV | ≤ 0.2
EPRD | ≤ 0.2
AGTM | ≤ 0.2
AMGA | ≤ 0.2
NRHR | ≤ 0.2
QRNR | 1.03
DRHR | ≤ 0.2
DRNR | ≤ 0.2
QRHR | 1.06
NRNR | ≤ 0.2
